High-throughput results: PubChem, National Center for Advancing Translational Sciences (NCATS)
Only a selection was taken, and hits are over-represented in it overall.
LmPK inhibitor: LmPK (Leishmania mexicana) enzyme inhibition | Q27686 | AID 1721 | Potency, µM (highest dose often 57.5 µM), inactives show top-dose activity change, negative = inhibition, most hits filed as inhibitors | purified LmPK, Kinase-Glo ATP luminescence, 1 h | 0.37% of 290,000 active; further: potency means the concentration at half of the fitted maximal effect; on the % scale 0 is the no-effect control and ±100 the full control effect
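qHTS format; LmPK 0.1 nM; substrates PEP 0.5 mM and ADP 0.1 mM. One-hour room-temperature incubation, then coupled luciferase luminescence; 0.5 nM enzyme wells mark activation.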
TbPYK inhibitor: inhibitors of Trypanosoma brucei pyruvate kinase. AID 624173. Potency, µM (doses to about 76.8 µM), for inactives: at the highest dose activity, negative = inhibition, actives largely listed as inhibitors. Q57TT1. TbPYK enzyme, Kinase-Glo Plus ATP luminescence, 45 min. 0.12% of 410,000 active; further: potency means the concentration at half of the fitted maximal effect; on the % scale 0 is the no-effect control and ±100 the full control effect; nearly all actives have a fitted effect of over 50% in size
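Activity of T. brucei pyruvate kinase was followed by Kinase-Glo Plus luminescence after the enzyme reacted 45 min at room temperature with 130 uM ADP (final) and substrate. Test compounds were added before ADP at multiple concentrations.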
FBPA Giardia inh: blocks Giardia fructose-bisphosphate aldolase activity. A8B2U2. purified Giardia FBPA. Potency, µM (top dose mostly 59.6 µM), for the others: at the highest dose activity, negative = inhibition, most hits filed as inhibitors. 0.71% of 290,000 active. AID 2451; further: potency means the concentration at half of the fitted maximal effect; on the % scale 0 is the no-effect control and ±100 the full control effect; nearly all actives have a fitted effect of over 55% in size
Target sequence (A8B2U2 whole entry, looked up): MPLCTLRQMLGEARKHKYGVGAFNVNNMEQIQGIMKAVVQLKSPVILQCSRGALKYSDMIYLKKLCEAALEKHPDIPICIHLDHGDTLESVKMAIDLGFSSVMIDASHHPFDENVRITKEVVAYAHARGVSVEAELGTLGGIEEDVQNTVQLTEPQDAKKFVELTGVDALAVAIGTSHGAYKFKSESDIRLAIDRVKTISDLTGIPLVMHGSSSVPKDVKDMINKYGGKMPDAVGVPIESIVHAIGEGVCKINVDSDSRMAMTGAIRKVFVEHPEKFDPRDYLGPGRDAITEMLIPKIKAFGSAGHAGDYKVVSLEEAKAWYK
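40 nM FBPA preincubated 10 min at RT with compound (up to 57.5 uM final), then substrate plus GAPDH/TPI/NAD/arsenate coupling and diaphorase/resazurin added. Fluorescence read after 20 min at RT, 525/598 nm.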
CHX counter: counter-screen for Shiga toxin inhibitors: cycloheximide protein synthesis inhibition. cell reporter, cycloheximide protein synthesis inhibition counterscreen. max response, %. 12% of 300,000 active; in the data active means max response mostly above about 13%, no sharp cut-off; inactive means mostly below about 14%; further: read at 38.3 µM for the half of the compounds with a filed dose; 0% is about no effect
Shiga toxin inh: inhibitors of Shiga toxin in Vero cells; 9.2% of 290,000 active; inhibition, % at 38.7 µM; AID 2315; Vero cells, Shiga toxin protein synthesis inhibition reporter; in the data active means inhibition mostly above about 28%, no sharp cut-off; inactive means mostly below about 43%; further: 0% is about no effect
Sm TGR inh: inhibitors of Schistosoma mansoni thioredoxin glutathione reductase; 3% of 360,000 active; AID 485364; Q962Y6; purified TGR, DTNB reduction, TNB absorbance 405 nm; Potency, µM (highest dose often 114 µM), without a hit: top-dose activity change, negative = inhibition, most hits filed as inhibitors; further: potency means the concentration at half of the fitted maximal effect; on the % scale 0 is the no-effect control and ±100 the full control effect; nearly all actives have a fitted effect of over 60% in size
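First, TGR (20 nM dispensed) and NADPH were mixed with compound. Second, a 15 min room-temperature incubation followed. Third, further NADPH and then DTNB were added to start the reaction. Finally, TNB absorbance was monitored kinetically.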
Starred values were filed as active, the others as inactive; ? = inconclusive; . = not tested or not shown; + = active, no number. Unless noted, the call rests on the fitted dose curve; in most records, active means well fitted curve in the direction sought with a large enough effect; inconclusive means small, poorly fitted or top-dose-only effect, or another doubt; inactive means no such curve, though single readings can be large; an effect the other way counts as inactive or inconclusive.

SMILES	LmPK inhibitor	TbPYK inhibitor	FBPA Giardia inh	CHX counter	Shiga toxin inh	Sm TGR inh
O=C(/C=C\c1ccccc1)Oc1cccc2cccnc12	-2%	6%	?	21*	26	2%
O=C(Nc1cccc(Cl)c1)c1ccc(F)c(S(=O)(=O)NCc2ccc3c(c2)OCO3)c1	3%	-21%	-7%	21*	-1	7%
CC(/C=N/NC(=O)CSc1nc2ccccc2n1C)=C\c1ccco1	4%	-6%	-25%	-2	6	?
Cc1ccc(SC(C)c2nc(-c3ccccc3)no2)cc1 (stereo not drawn)	-1%	4%	3%	23*	44	3%
CC(C)Cc1cc(C(=O)N2CCN(C(c3ccccc3)c3ccccc3)CC2)no1	0%	-1%	0%	-2	-10	-7%
Cc1cccc(N2CCN(C(=O)C3CCN(S(=O)(=O)c4cccs4)CC3)CC2)c1C	.	0%	.	.	.	7%
CSc1cccc(NC(=O)Nc2ccccc2C(N)=O)c1	-23%	3%	1%	47*	39*	12%
C/C(CC(=O)Nc1ccccn1)=N\NC(=O)c1ccncc1	2%	.	-2%	-5	-3	-5%
Cc1cc(-c2ccc(Cl)cc2)n2nc(C)cc2n1	1%	6%	3%	-2	-6	1%
O.O=C([O-])CC([S-])C(=O)[O-].[Au+].[Na+].[Na+] (stereo not drawn)	.	-8%	.	.	.	.
CCN(CC)c1ccc(/C=C2\C(=O)c3ccc(C(=O)O)cc3C2=O)cc1	-21%	25µM*	-6%	130*	+	0%
COc1ccc(-c2[nH]c(-c3cccc(OC)c3)nc2SCC(=O)Nc2ccc3c(c2)OCO3)cc1	.	-2%	.	.	.	-14%
O=[N+]([O-])c1cccc2c([N+](=O)[O-])cccc12	.	-3%	.	.	.	0%
CC1CCN(C(=O)c2cc(-c3cccc(Cl)c3)on2)CC1	.	5%	.	.	.	0%
COc1ccc(NC(=O)C(c2ccccc2)N(C)C(=O)/C=C\c2ccc3c(c2)OCO3)cc1 (stereo not drawn)	.	-9%	.	.	.	-1%
NC(=O)CSCc1nc2ccccc2s1	-3%	-2%	-16%	84*	42	0%
Cc1cc2nc(-c3ccc(SCC(=O)NC(C)C)nc3)[nH]c2cc1C	-2%	.	-21%	45*	+	7%
Cc1ccc2c(c1)cc(C(=O)NCc1ccc(F)cc1)n2C	.	14%	.	.	.	1%
CNS(=O)(=O)c1ccc(NC(=O)Nc2cccc(F)c2)cc1	1%	-3%	-1%	32*	86*	12%
Cc1[nH]nc(N=CC2=C(O)CC(C)(C)CC2=O)c1-c1ccccc1	1%	4%	-4%	1	-5	-19%
Cc1cc(C(=O)OCC(=O)Nc2ccc(F)cc2F)c(C)o1	-2%	4%	7%	17*	14	2%
Cc1cs/c(=N\N=C\c2cccc([N+](=O)[O-])c2)n1Cc1ccco1	-1%	0%	0%	-2	-9	-4%
COc1ccc(CCNC(=O)c2n[nH]c(=O)c3ccccc23)cc1	5%	4%	2%	-5	36	0%
CCOC(=O)Cc1csc(NC(=O)c2sc3nc4c(C)cc(C)cc4cc3c2N)n1	0%	2%	-16%	20*	12	8%
CC(=O)c1cccc(NC(=O)c2cc3nc(C)cc(C)n3n2)c1	-9%	-4%	-18%	27*	53*	26%
Cc1ccc(NC(=O)CN2CCN(Cc3ccccc3)CC2)c(Br)c1	-2%	7%	?	8	21	70%
CCCC(C(=O)Nc1ccc2c(C)cc(=O)oc2c1)c1ccccc1 (stereo not drawn)	-14%	-1%	.	-1	-22	-11%
O=C1C(C=NCCN2CCOCC2)=C(O)c2ccccc21	-4%	-21%	-9%	47*	84*	-8%
CC(c1ccccc1)C1CC(=O)N(Cc2ccco2)C1=O (stereo not drawn)	5%	?	-2%	-1	10	7.1µM*
Cc1ccccc1-n1nc(CO)c(C(=O)NCc2cccnc2)n1	.	0%	.	.	.	4%
